Test results as given in PubChem BioAssay (EPA / NIEHS).
Inconclusive results are not listed. A structure can be active in one record and inactive in another. Active and inactive are the calls of the source. How the source made its calls, unless noted: active means hit-call score of the fitted dose curve at least 0.9, where 1 is the maximum; inconclusive means response in the unintended direction; inactive means score below 0.9.

Key:
[1] = ATG_TGFb_CIS: Attagene CIS-FACTORIAL HepG2 Assay for human Transforming Growth Factor (TGF) (AID 2282967; active means hit-call score of the fitted dose curve at least 0.9, where 1 is the maximum; inactive means score below 0.9); conditions: HepG2 Attagene CIS TGFb reporter, mRNA transcription; actives raise or lower the signal
Method in brief: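 Bidirectional fitting relative to DMSO gave the endpoint. Underlying data: reporter mRNA from HepG2 cells carrying transiently transfected cis-regulated reporter constructs, harvested 24 h after dosing and analyzed by RT-PCR and capillary electrophoresis.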

[2] = ATG_VDRE_CIS: Attagene CIS-FACTORIAL HepG2 Assay for human Vitamin D Receptor Element (VDRE) (AID 2282968; active means hit-call score of the fitted dose curve at least 0.9, where 1 is the maximum; inactive means score below 0.9); conditions: HepG2 VDRE cis-reporter transcription, actives raise or lower the signal
Method in brief: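 Cell-based multiplexed reporter format in human liver HepG2 cells, 24 h post-dose. Fluorescence from capillary electrophoresis of reporter cDNA gives the signal, with DMSO as negative control and baseline.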

[3] = molecular target: Nuclear receptor subfamily 1 group I member 3 (Homo sapiens) (UniProt Q14994); assay: ATG_CAR_TRANS: Attagene TRANS-FACTORIAL HepG2 Assay for human Constitutive Androstane Receptor (CAR) (AID 2282969); conditions: HepG2 Attagene TRANS-FACTORIAL CAR reporter;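 further: activators raise reporter mRNA above DMSO so AC50 marks induction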
Method in brief: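 HepG2 cells transiently transfected with GAL4-UAS reporter units; TRANS format reads activity of exogenous chimeric NR-Gal4 protein. After 24 h dosing, reporter mRNA quantified by RT-PCR, 6-FAM labelling and capillary electrophoresis; gain of signal fitted against DMSO.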

[4] = molecular target: Steroid hormone receptor ERR1 (Homo sapiens) (UniProt P11474); assay: ATG_ERRa_TRANS: Attagene TRANS-FACTORIAL HepG2 Assay for human Estrogen-Related Receptor alpha (ERRa) (AID 2282971); conditions: HepG2 Attagene TRANS reporter, ERRa transactivation
Method in brief: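 Reporter transcript induction was quantified by RT-PCR and capillary electrophoresis of FAM-labelled, HpaI-cut products after 24 h treatment of HepG2 cells carrying transiently transfected GAL4-UAS reporter units and an exogenous ERRa-Gal4 fusion; activity scored as increase over DMSO.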

[5] = molecular target: X-box-binding protein 1 (Homo sapiens) (UniProt P17861); assay: ATG_Xbp1_CIS: Attagene CIS-FACTORIAL HepG2 Assay for human X-box Binding Protein 1 (XBP1) (AID 2282972; active means hit-call score of the fitted dose curve at least 0.9, where 1 is the maximum; inactive means score below 0.9); conditions: HepG2 XBP1 cis-element reporter, Attagene multiplex; actives raise or lower the signal
Method in brief: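 After a 24-hour chemical exposure of HepG2 cells carrying cis-regulated reporters, reporter mRNA levels are assessed. Quantification uses RT-PCR, 6-FAM labelling and capillary electrophoresis. Gain- or loss-of-signal is fitted against DMSO.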

[6] = molecular target: Androgen receptor (Homo sapiens) (UniProt P10275); assay: ATG_AR_TRANS: Attagene TRANS-FACTORIAL HepG2 Assay for human Androgen Receptor (AR) (AID 2282973); conditions: HepG2 Attagene TRANS-FACTORIAL AR reporter transcription
Method in brief: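 Steps: transfect HepG2 with multiple GAL4-UAS reporter transcription units (TRANS format, exogenous NR-Gal4 protein); dose 24 h; isolate RNA, reverse-transcribe, PCR-amplify, FAM-label, HpaI-digest; resolve by capillary electrophoresis. Positive direction vs DMSO.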

[7] = ATG_M_19_TRANS: Attagene TRANS-FACTORIAL HepG2 Assay for M19 Transcription Factor (Internal Marker) (AID 2282974); conditions: HepG2 Attagene TRANS-FACTORIAL M19 internal marker reporter
Method in brief: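 24 h chemical exposure of transiently transfected HepG2 (MRTU library). RNA → oligo(dT) RT → PCR → 6-FAM labelling → HpaI cut → CE fluorescence. Positive-direction fit vs DMSO baseline; background internal-marker readout.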

[8] = ATG_GAL4_TRANS: Attagene TRANS-FACTORIAL HepG2 Assay for GAL4 (Internal Marker) (AID 2282976); conditions: HepG2 Attagene TRANS GAL4 internal marker reporter
Method in brief: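 First, HepG2 cells were transfected with reporter units under GAL4-UAS control. Next, they were treated with chemical for 24 h. Finally, RNA was reverse-transcribed, PCR-amplified, FAM-labelled and resolved by capillary electrophoresis, with induction scored against DMSO.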

[9] = molecular target: Glucocorticoid receptor (Homo sapiens) (UniProt P04150); assay: ATG_GR_TRANS: Attagene TRANS-FACTORIAL HepG2 Assay for human Glucocorticoid Receptor (GR) (AID 2282978); conditions: HepG2 Attagene TRANS GR reporter, mRNA transcription;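 further: activators score as hits since higher reporter transcript over DMSO is fitted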
Method in brief: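 Transient MRTU transfection of HepG2 (GAL4-UAS reporters, exogenous NR-GAL4 chimeras), 24 h dosing. Readout: reporter transcript via RT-PCR + capillary electrophoresis fluorescence. Positive direction vs DMSO baseline.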

[10] = molecular target: Oxysterols receptor LXR-alpha (Homo sapiens) (UniProt Q13133); assay: ATG_LXRa_TRANS: Attagene TRANS-FACTORIAL HepG2 Assay for human Liver X Receptor alpha (LXRa) (AID 2282980); conditions: HepG2 Attagene TRANS reporter, LXRa transactivation
Method in brief: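 Transfect HepG2 with GAL4-UAS multiplex reporter constructs (TRANS format, chimeric receptor-GAL4); treat 24 h; extract RNA, reverse-transcribe, PCR-amplify, FAM-label, HpaI-digest; resolve fragments by capillary electrophoresis. Upward response vs DMSO.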

[11] = molecular target: Oxysterols receptor LXR-beta (Homo sapiens) (UniProt P55055); assay: ATG_LXRb_TRANS: Attagene TRANS-FACTORIAL HepG2 Assay for human Liver X Receptor beta (LXRb) (AID 2282981); conditions: HepG2 Attagene TRANS GAL4-LXRb reporter, mRNA
Method in brief: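 Gain-of-signal mRNA reporter endpoint, DMSO as negative control. Transiently transfected HepG2 cells carrying the NR-Gal4 chimera and GAL4-UAS reporter units were treated 24 h; transcripts quantified by RT-PCR and capillary electrophoresis fluorescence.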

[12] = molecular target: Hepatocyte nuclear factor 4-alpha (Homo sapiens) (UniProt P41235); assay: ATG_HNF4a_TRANS: Attagene TRANS-FACTORIAL HepG2 Assay for human Hepatocyte Nuclear Factor 4 alpha (HNF4a) (AID 2282982); conditions: HepG2 HNF4a transactivation reporter, mRNA readout
Method in brief: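 Gain-of-signal mRNA induction, relative to DMSO vehicle, was read after 24 h compound treatment of HepG2 cells bearing transfected GAL4-UAS reporters. Detection used RT-PCR, 6-FAM primer extension and capillary electrophoresis.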

[13] = ATG_M_32_TRANS: Attagene TRANS-FACTORIAL HepG2 Assay for M32 Transcription Factor (Internal Marker) (AID 2282984); conditions: HepG2 Attagene TRANS M32 internal marker reporter;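 further: transcript level of a background control reporter unit measured by RT-PCR and capillary electrophoresis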
Method in brief: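 Capillary electrophoresis of 6-FAM-labelled reporter fragments gives the signal; data fitted for gain over DMSO negative control. Source: HepG2 cells bearing transient multiple reporter transcription units, 24 h exposure.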

[14] = molecular target: Nuclear receptor subfamily 4 group A member 2 (Homo sapiens) (UniProt P43354); assay: ATG_NURR1_TRANS: Attagene TRANS-FACTORIAL HepG2 Assay for human Nuclear Receptor Related Protein 1 (NURR1) (AID 2282985); conditions: HepG2 Attagene TRANS reporter, mRNA readout
Method in brief: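 HepG2 / transient MRTU transfection / 24 h compound exposure / RT-PCR + CE fluorescence of reporter mRNA / gain-of-signal vs DMSO.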

[15] = molecular target: Transcriptional activator Myb (Homo sapiens) (UniProt P10242); assay: ATG_Myb_CIS: Attagene CIS-FACTORIAL HepG2 Assay for human Myeloblastosis (Myb) Proto-Oncogene Transcription Factor (AID 2282986; active means hit-call score of the fitted dose curve at least 0.9, where 1 is the maximum; inactive means score below 0.9); conditions: HepG2 Attagene CIS-FACTORIAL Myb reporter transcription; actives raise or lower the signal
Method in brief: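 HepG2, transient MRTU transfection (cis-element promoters, endogenous TF activity), 24 h compound exposure. Readout: reporter mRNA via RT-PCR, 6-FAM labeling, HpaI digest, capillary electrophoresis. Gain/loss fit vs DMSO.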

[16] = molecular target: Nuclear respiratory factor 1 (Homo sapiens) (UniProt Q16656); assay: ATG_NRF1_CIS: Attagene CIS-FACTORIAL HepG2 Assay for human Nuclear Respiratory Factor 1 (NRF1) Orphan Gene (AID 2282987; active means hit-call score of the fitted dose curve at least 0.9, where 1 is the maximum; inactive means score below 0.9); conditions: HepG2 NRF1 cis-element reporter, Attagene multiplex; actives raise or lower the signal
Method in brief: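 Endogenous NRF1-driven reporter transcription measured in transiently transfected human HepG2 liver cells. Readout: reporter mRNA by RT-PCR and capillary electrophoresis with fluorescence detection, 24 h post-dosing. Gain or loss of signal fitted relative to DMSO baseline.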

[17] = molecular target: Estrogen receptor (Homo sapiens) (UniProt P03372); assay: ATG_ERa_TRANS: Attagene TRANS-FACTORIAL HepG2 Assay for human Estrogen Receptor alpha (ERa) (AID 2282970); conditions: HepG2 Attagene TRANS ERa GAL4 reporter, mRNA
Method in brief: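 Human liver HepG2, transient transfection of multiple GAL4-UAS reporter units; TRANS format (exogenous NR-Gal4 chimera). 24 h dosing. Readout: reporter mRNA, RT-PCR, 6-FAM primer extension, HpaI digest, capillary electrophoresis. Positive direction vs DMSO.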

[18] = molecular target: Bile acid receptor (Homo sapiens) (UniProt Q96RI1); assay: ATG_FXR_TRANS: Attagene TRANS-FACTORIAL HepG2 Assay for Farnesoid X Receptor (FXR) (AID 2282979); conditions: HepG2 Attagene TRANS FXR-GAL4 reporter transcription;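 further: hits raise reporter mRNA above DMSO so AC50 marks FXR activation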
Method in brief: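 Transient transfection of HepG2 with multiplexed GAL4-UAS reporter units; exogenous FXR-GAL4 chimera. Dose 24 h → TriZol RNA → oligo(dT) RT → PCR, 6-FAM primer extension, HpaI cut → CE. Gain vs DMSO.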

[19] = ATG_M_06_TRANS: Attagene TRANS-FACTORIAL HepG2 Assay for M06 Transcription Factor (Internal Marker) (AID 2282983); conditions: HepG2 Attagene TRANS M06 internal marker reporter
Method in brief: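 Transfect HepG2 with MRTUs → dose compounds 24 h → isolate RNA, oligo(dT) RT → PCR with reporter primers → 6-FAM primer extension → HpaI digest → CE fragment analysis. Positive direction vs DMSO.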

Chain of X-box-binding protein 1 (Homo sapiens) (P17861 whole entry, looked up): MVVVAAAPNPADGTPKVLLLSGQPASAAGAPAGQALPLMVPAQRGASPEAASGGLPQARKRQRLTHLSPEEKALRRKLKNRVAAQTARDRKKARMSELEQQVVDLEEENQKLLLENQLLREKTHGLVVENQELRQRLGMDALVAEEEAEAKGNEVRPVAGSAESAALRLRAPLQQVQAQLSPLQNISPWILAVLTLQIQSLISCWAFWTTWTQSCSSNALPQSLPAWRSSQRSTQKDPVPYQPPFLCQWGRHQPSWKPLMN
Chain of Nuclear receptor subfamily 1 group I member 3 (Homo sapiens) (Q14994 whole entry, looked up, the tested form may be a part): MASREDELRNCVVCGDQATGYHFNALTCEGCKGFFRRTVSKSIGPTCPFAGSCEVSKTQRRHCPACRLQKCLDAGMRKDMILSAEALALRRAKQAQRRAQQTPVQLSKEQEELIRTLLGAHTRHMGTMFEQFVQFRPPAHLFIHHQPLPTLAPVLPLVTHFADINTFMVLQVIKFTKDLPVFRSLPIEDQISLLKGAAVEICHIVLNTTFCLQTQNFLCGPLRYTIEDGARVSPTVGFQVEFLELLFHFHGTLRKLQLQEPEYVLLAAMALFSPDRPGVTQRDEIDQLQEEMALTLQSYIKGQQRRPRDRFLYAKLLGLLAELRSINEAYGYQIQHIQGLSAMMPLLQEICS
Chain of Nuclear receptor subfamily 4 group A member 2 (Homo sapiens) (P43354 whole entry, looked up): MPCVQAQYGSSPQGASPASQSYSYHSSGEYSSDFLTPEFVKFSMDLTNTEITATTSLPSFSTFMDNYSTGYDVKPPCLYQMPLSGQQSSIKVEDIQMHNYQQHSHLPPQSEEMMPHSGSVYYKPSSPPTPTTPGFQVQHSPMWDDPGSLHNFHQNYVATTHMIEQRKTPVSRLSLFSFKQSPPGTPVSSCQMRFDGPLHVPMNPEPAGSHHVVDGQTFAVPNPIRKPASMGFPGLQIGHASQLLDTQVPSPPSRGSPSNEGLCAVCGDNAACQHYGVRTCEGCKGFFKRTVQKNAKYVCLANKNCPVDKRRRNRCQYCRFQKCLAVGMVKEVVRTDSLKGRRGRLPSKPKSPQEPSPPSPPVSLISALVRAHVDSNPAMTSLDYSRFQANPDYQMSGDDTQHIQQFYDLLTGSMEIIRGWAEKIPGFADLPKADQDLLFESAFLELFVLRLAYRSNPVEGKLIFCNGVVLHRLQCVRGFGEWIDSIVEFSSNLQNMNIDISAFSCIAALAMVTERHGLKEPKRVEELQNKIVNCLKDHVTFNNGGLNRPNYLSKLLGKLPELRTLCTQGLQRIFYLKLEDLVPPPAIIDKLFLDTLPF
Chain of Glucocorticoid receptor (Homo sapiens) (P04150 whole entry, looked up, the tested form may be a part): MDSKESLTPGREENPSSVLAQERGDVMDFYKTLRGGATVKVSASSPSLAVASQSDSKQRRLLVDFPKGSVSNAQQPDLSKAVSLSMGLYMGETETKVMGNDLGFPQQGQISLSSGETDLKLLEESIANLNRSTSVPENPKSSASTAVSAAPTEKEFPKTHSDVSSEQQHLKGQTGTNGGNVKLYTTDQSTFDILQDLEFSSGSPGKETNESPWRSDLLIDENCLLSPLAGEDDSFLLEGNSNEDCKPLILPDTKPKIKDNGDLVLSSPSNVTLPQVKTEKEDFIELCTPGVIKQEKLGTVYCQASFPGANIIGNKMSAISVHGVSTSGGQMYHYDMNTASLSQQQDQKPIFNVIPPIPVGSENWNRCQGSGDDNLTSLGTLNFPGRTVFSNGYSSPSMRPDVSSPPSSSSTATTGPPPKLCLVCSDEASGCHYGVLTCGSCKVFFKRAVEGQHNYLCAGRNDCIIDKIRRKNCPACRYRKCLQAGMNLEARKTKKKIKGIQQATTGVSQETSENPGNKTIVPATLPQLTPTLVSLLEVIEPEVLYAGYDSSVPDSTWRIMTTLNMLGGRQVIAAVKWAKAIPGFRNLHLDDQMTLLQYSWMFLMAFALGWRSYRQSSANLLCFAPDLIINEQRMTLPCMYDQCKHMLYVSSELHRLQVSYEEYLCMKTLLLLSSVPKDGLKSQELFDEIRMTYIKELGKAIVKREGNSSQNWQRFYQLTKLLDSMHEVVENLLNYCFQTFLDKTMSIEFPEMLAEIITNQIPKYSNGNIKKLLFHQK
Chain of Estrogen receptor (Homo sapiens) (P03372 whole entry, looked up, the tested form may be a part): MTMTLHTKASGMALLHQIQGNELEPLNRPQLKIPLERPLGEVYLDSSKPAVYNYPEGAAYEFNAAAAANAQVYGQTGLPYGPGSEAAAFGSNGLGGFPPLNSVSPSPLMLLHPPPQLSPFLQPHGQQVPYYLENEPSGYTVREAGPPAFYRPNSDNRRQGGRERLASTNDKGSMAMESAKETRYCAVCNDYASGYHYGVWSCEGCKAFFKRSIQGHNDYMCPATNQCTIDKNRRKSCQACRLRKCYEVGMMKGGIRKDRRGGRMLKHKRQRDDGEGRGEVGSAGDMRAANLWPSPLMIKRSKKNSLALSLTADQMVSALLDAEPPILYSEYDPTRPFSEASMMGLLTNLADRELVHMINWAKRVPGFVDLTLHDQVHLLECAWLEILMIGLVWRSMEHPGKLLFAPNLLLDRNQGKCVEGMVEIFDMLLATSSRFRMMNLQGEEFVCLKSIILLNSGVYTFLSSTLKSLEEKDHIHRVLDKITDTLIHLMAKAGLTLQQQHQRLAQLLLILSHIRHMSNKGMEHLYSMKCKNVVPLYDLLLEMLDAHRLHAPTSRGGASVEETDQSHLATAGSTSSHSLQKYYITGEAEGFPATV
Chain of Oxysterols receptor LXR-alpha (Homo sapiens) (Q13133 whole entry, looked up, the tested form may be a part): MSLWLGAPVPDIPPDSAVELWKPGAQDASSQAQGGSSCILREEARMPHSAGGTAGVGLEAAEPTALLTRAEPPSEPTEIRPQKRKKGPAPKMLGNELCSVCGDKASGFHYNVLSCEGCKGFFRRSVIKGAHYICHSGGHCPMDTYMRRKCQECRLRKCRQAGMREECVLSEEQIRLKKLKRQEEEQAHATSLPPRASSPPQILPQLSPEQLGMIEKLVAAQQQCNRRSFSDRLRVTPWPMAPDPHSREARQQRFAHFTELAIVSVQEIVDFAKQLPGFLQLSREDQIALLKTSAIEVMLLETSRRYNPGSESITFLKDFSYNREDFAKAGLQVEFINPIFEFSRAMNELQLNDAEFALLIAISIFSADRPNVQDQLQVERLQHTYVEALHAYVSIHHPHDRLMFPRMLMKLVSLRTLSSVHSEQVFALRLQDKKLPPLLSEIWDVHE
Chain of Nuclear respiratory factor 1 (Homo sapiens) (Q16656 whole entry, looked up): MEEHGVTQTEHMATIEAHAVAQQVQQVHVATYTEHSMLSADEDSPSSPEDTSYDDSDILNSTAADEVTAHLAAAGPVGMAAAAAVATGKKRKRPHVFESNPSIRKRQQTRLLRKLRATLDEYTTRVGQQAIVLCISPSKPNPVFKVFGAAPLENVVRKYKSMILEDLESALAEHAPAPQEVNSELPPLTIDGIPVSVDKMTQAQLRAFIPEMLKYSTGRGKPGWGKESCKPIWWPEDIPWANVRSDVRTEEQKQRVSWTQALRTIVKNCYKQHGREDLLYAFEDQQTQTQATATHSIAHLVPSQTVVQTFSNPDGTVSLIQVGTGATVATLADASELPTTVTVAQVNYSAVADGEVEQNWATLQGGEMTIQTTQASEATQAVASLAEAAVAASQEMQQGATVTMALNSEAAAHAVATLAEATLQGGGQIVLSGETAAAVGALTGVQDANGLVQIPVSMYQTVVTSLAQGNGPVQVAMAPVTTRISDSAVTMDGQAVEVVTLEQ
Chain of Oxysterols receptor LXR-beta (Homo sapiens) (P55055 whole entry, looked up, the tested form may be a part): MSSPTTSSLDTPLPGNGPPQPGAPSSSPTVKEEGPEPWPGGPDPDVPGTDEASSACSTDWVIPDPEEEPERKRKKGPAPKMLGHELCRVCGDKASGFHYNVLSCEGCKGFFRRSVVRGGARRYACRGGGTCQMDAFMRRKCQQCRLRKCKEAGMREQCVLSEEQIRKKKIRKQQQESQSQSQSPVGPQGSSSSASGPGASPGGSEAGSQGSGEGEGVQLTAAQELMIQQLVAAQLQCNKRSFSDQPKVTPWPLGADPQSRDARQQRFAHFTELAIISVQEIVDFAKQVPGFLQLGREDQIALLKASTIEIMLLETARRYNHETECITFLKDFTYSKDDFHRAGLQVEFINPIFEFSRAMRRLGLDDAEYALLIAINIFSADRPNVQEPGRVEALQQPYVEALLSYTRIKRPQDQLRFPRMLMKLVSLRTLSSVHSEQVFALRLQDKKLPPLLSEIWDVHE
Chain of Hepatocyte nuclear factor 4-alpha (Homo sapiens) (P41235 whole entry, looked up, the tested form may be a part): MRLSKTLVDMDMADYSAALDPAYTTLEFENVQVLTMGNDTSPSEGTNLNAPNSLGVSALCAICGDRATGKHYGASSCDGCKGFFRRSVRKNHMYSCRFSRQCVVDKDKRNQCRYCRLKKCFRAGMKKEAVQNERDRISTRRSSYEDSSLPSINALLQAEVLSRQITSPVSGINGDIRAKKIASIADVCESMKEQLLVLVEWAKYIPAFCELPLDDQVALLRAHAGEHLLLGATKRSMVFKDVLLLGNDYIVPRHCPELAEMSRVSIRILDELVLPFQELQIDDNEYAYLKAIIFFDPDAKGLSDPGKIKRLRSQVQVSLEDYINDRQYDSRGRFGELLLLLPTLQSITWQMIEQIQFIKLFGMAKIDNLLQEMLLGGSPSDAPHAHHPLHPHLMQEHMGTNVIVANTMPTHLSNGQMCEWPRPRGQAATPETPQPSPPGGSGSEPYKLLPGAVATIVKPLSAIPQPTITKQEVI
Chain of Bile acid receptor (Homo sapiens) (Q96RI1 whole entry, looked up, the tested form may be a part): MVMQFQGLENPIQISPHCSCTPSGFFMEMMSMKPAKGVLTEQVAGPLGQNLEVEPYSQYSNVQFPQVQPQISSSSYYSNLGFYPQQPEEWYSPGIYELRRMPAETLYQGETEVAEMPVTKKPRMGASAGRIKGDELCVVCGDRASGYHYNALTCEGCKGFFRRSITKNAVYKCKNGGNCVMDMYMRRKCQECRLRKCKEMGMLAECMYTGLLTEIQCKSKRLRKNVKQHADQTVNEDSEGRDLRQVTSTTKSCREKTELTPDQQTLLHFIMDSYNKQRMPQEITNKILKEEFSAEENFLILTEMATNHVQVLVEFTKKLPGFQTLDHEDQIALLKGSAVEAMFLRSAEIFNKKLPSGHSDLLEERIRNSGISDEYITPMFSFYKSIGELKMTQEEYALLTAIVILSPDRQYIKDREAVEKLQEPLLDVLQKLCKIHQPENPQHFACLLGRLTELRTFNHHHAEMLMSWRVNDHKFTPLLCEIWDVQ

O=c1[nH]c(=O)[nH]c(=O)[nH]1
outcome [1]: inactive | outcome [2]: inactive | outcome [3]: inactive | outcome [4]: inactive | outcome [5]: inactive | outcome [6]: inactive | outcome [7]: inactive | outcome [8]: inactive | outcome [9]: inactive | outcome [10]: inactive | outcome [11]: inactive | outcome [12]: inactive | outcome [13]: inactive | outcome [14]: inactive | outcome [15]: inactive | outcome [16]: inactive

O=C(c1ccccc1)C(Cl)Cl
outcome [1]: inactive | AC50 [2]: 7.69 µM (active) | outcome [17]: inactive | outcome [4]: inactive | AC50 [5]: 25.1 µM (active) | outcome [6]: inactive | outcome [7]: inactive | outcome [18]: inactive | outcome [11]: inactive | outcome [12]: inactive | outcome [13]: inactive | outcome [14]: inactive | outcome [15]: inactive | AC50 [16]: 24.8 µM (active)

NC(=O)O
outcome [1]: inactive | outcome [2]: inactive | outcome [3]: inactive | outcome [17]: inactive | outcome [4]: inactive | outcome [5]: inactive | outcome [7]: inactive | outcome [8]: inactive | outcome [10]: inactive | outcome [11]: inactive | outcome [12]: inactive | outcome [13]: inactive | outcome [14]: inactive | outcome [15]: inactive | outcome [16]: inactive

ClCc1ccccn1
outcome [1]: inactive | outcome [2]: inactive | outcome [3]: inactive | outcome [17]: inactive | AC50 [5]: 65.6 µM (active) | outcome [11]: inactive | outcome [12]: inactive | outcome [19]: inactive | outcome [13]: inactive | outcome [15]: inactive | outcome [16]: inactive

CCCCCCCCc1ccc(O)cc1
outcome [1]: inactive | AC50 [2]: 18.9 µM (active) | outcome [2]: inactive | outcome [3]: inactive | outcome [5]: inactive | outcome [6]: inactive | outcome [7]: inactive | outcome [8]: inactive | outcome [9]: inactive | outcome [11]: inactive | outcome [12]: inactive | outcome [19]: inactive | outcome [13]: inactive | outcome [14]: inactive | outcome [16]: inactive

ClC1=C(Cl)[C@]2(Cl)[C@@H]3[C@@H](Cl)[C@@H](Cl)C[C@@H]3[C@@]1(Cl)C2(Cl)Cl
outcome [1]: inactive | outcome [2]: inactive | outcome [3]: inactive | outcome [17]: inactive | outcome [5]: inactive | outcome [8]: inactive | outcome [9]: inactive | outcome [18]: inactive | outcome [10]: inactive | outcome [11]: inactive | outcome [19]: inactive | outcome [13]: inactive | outcome [15]: inactive | outcome [16]: inactive

O=C(O)Cc1ccccc1
outcome [1]: inactive | outcome [2]: inactive | outcome [3]: inactive | outcome [17]: inactive | outcome [5]: inactive | outcome [7]: inactive | outcome [18]: inactive | outcome [12]: inactive | outcome [15]: inactive | outcome [16]: inactive

CN(CCCC(=O)c1cccnc1)N=O
outcome [1]: inactive | outcome [2]: inactive | outcome [3]: inactive | outcome [5]: inactive | outcome [6]: inactive | outcome [7]: inactive | outcome [9]: inactive | outcome [10]: inactive | outcome [12]: inactive | outcome [19]: inactive | outcome [13]: inactive | outcome [16]: inactive

CCOP(=S)(OCC)Oc1nc(Cl)c(Cl)cc1Cl
outcome [1]: inactive | AC50 [2]: 5.83 µM (active) | outcome [3]: inactive | AC50 [17]: 26.9 µM (active) | AC50 [5]: 100 µM (active) | outcome [6]: inactive | outcome [7]: inactive | outcome [9]: inactive | outcome [18]: inactive | outcome [19]: inactive | outcome [13]: inactive | outcome [14]: inactive | outcome [16]: inactive

Oc1cccc2cccnc12
outcome [1]: inactive | AC50 [2]: 67.9 µM (active) | outcome [2]: inactive | outcome [5]: inactive | outcome [18]: inactive | outcome [10]: inactive | outcome [11]: inactive | outcome [12]: inactive | outcome [19]: inactive | outcome [15]: inactive | outcome [16]: inactive
